Measured values reported in PubChem BioAssay (NCI).
About 79,000 compounds went through this panel and 15% of them were active in at least one assay; those are over-represented in the sample as a whole. No stated cut-off is given here; in the data, active means growth inhibition above about 70%; inactive means the rest.

Tests used:
[1] = NCI Yeast Anticancer Drug Screen. Data for the rad50 strain (AID 155);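 further: 0% = growth of vehicle-only cultures of the same strain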; details: S. cerevisiae rad50 strain growth inhibition; at 50.0 µM; active compounds read high
In short: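 Relative growth inhibition (compound vs vehicle) was measured in yeast with a defined repair-gene alteration.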

[2] = NCI Yeast Anticancer Drug Screen. Data for the mec2-1 strain (AID 157); details: S. cerevisiae mec2-1 strain, at 50.0 µM, active compounds read high
In short: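 Growth inhibition is read against vehicle-treated controls after compound exposure of the mec2-1 yeast strain, which is defective in DNA damage repair or cell cycle control.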

[3] = NCI Yeast Anticancer Drug Screen. Data for the sgs1 mgt1 strain (AID 161);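 further: 0% = growth of cultures given vehicle only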; details: S. cerevisiae sgs1 mgt1 strain, at 50.0 µM, active compounds read high
In short: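 Percent growth inhibition was derived by comparing compound-exposed mutant yeast with vehicle-exposed cultures. The strain carries alterations in DNA damage repair.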

[4] = NCI Yeast Anticancer Drug Screen. Data for the cln2 rad14 strain (AID 165);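 further: 0% = growth equal to vehicle treated cultures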; details: S. cerevisiae cln2 rad14 strain, at 50.0 µM, active compounds read high
In short: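 Growth inhibition, relative to vehicle-treated controls, is the read-out. The test organism is a yeast strain with defined genetic alterations, cln2 rad14.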

[5] = NCI Yeast Anticancer Drug Screen. Data for the bub3 strain (AID 167); details: S. cerevisiae bub3 mutant strain, at 50.0 µM, active compounds read high
In short: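 Screening used yeast with an engineered genetic alteration affecting cell cycle control. Compound-exposed cultures were compared with vehicle cultures, and reduced growth was taken as inhibition.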

[6] = NCI Yeast Anticancer Drug Screen. Data for the mlh1 rad18 strain (AID 175); details: S. cerevisiae mlh1 rad18 strain growth inhibition; at 50.0 µM; active compounds read high
In short: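 Cells of a genetically altered yeast strain, deficient in DNA damage repair, were treated with compound. Their growth was then compared with that of vehicle-treated cultures to give inhibition.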

Measured: growth inhibition

COc1cc(C(N)Cc2ccccc2)ccc1O (stereo not given)
inactive: [1] -9.85% | [2] 1% | [3] -1.25% | [4] -33.1% | [5] 26.6% | [6] 4.6%

C[N+]1([O-])[C@H]2CC(OC(=O)[C@H](CO)c3ccccc3)C[C@H]1[C@H]1O[C@H]12 (stereo not given in full)
inactive: [1] -9.75% | [2] -3.35% | [3] -14.9% | [4] -26.5% | [5] -34.2% | [6] -10.1%

NC1CC2CCCCC2CC1c1ccccc1 (stereo not given)
inactive: [1] 14.8% | [2] 19.4% | [3] 18.5% | [4] 11.9% | [5] -5.85% | [6] 18.1%

O=C(Nc1ccc(N(CCCl)CCCl)cc1)Oc1ccc(C(=O)O)cc1
inactive: [1] 6.75% | [2] 6% | [3] 10.1% | [4] 9.3% | [5] 15.2% | [6] 20.5%

C/C=C/c1cc2n(c1)C(=O)c1cc(OC3OC(C)C(NC)C(C)(O)C3O)c(C)c(O)c1NC2O (stereo not given)
inactive: [1] 20.9% | [2] 1.1% | [3] 20.8% | [4] 2.75% | [5] 14.2% | [6] -47.4%

N#CCc1ccc(Br)cc1
inactive: [1] 0.2% | [2] 0.8% | [3] 5.65% | [4] -16.9% | [5] -14.9% | [6] 5.8%

COc1ccc2c3c1OC1C4(OC)CCC5(c6c(O)ccc(O)c64)C(C2)N(C)CCC315 (stereo not given)
inactive: [1] 5.75% | [2] 4% | [3] 7.2% | [4] 13.3% | [5] -6.4% | [6] 4.15%

CC(=O)CC(C)=O.CC(=O)CC(C)=O.CC(=O)CC(C)=O.[Cr]
inactive: [1] 20.2% | [2] -8.3% | [3] 1.05% | [4] -27.7% | [5] 4.3% | [6] 13.2%

CCOP(=O)(OCC)/C(C#N)=C/c1ncc[nH]1
inactive: [1] -36.6% | [2] -23.9% | [3] -48% | [4] 19.7% | [5] 26.2% | [6] -55.4%

O=NNc1ncc(Cl)cc1Cl
inactive: [1] 4.9% | [2] -23.8% | [3] -6.05% | [4] -4.7% | [5] 14.2% | [6] 8.65%

O=C(O)CC1NCc2cc3ccccc3nc21 (stereo not given)
inactive: [1] 6.4% | [2] -13.2% | [3] -17.2% | [4] 10% | [5] -0.8% | [6] 16.6%

CCNCCC1(CC)C(=O)NC(=O)NC1=O
inactive: [1] -22.2% | [2] -16.8% | [3] -27.4% | [4] 2.2% | [5] -43.7% | [6] -10.6%

CN(C)C(=O)C1(c2ccccc2)CCNCC1
inactive: [1] 19.4% | [2] -1.7% | [3] 3.25% | [4] 1% | [5] 1.2% | [6] -4.2%

C[C@]12CCC(=O)N[C@@H]1CC[C@@H]1[C@@H]2CC[C@]2(C)[C@@H](OC(=O)COc3ccc(N(CCCl)CCCl)cc3)CC[C@@H]12
inactive: [1] 0.45% | [2] 4.7% | [3] 0.15% | [4] 11.8% | [5] 5.75% | [6] -12.8%

OCC(Br)(Br)Br
inactive: [1] 44.4% | [2] -4.3% | [3] 19.5% | [4] 3.7% | [5] -2.55% | [6] 27.9%

CCOC(=O)N=C=O
inactive: [1] -17.8% | [2] 4.7% | [3] -15.7% | [4] 11.9% | [5] -3.1% | [6] -1.85%

[Cl][Cd][Cl]
inactive: [1] 54.5% | [2] 25.5% | [3] 2.6% | [4] 35.5% | [5] 13.2% | [6] 2.15%

O=C(Cc1c[nH]c2ccccc12)N/N=C\c1ccc(N(CCCl)CCCl)cc1
inactive: [1] 22.4% | [2] -10.3% | [3] 11.8% | [4] 31.9% | [5] -5.65% | [6] 4.55%

c1ccc2cc(C3NCCc4[nH]cnc43)ccc2c1 (stereo not given)
inactive: [1] 4.65% | [2] -7.6% | [3] -6.7% | [4] 2.85% | [5] -7.7% | [6] 29.8%

CCNC(=O)CCl
inactive: [1] 3.75% | [2] 1.2% | [3] 21.4% | [4] -2% | [5] -0.9% | [6] 10.4%
